# Measured values published in PubChem BioAssay (NCI).
# Where “and” joins values, the source holds several entries; their conditions need not be identical. Identical values can stand only once. Compounds without any hit were thinned out: in the full panel of roughly 79,000, 15% have a hit. Some structures have more than one record in an assay (separate samples or runs), and their calls can disagree. Calls of active or inactive are those of the source. Rule as the data show it: active = growth inhibition above about 70%; inactive = the rest.
# Columns and labels:
# [1] = NCI Yeast Anticancer Drug Screen. Data for the rad50 strain (AID 155);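 also: 0% = growth of vehicle-only cultures of the same strain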; conditions: S. cerevisiae rad50 strain growth inhibition, stronger effect = higher value
# Method in brief: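 A DNA repair-deficient yeast mutant serves as the test organism; compound-induced growth inhibition is calculated against vehicle-treated cells.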
# [2] = NCI Yeast Anticancer Drug Screen. Data for the mec2-1 strain (AID 157); conditions: S. cerevisiae mec2-1 strain, stronger effect = higher value
# Method in brief: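 Compounds were applied to mec2-1 yeast cells. Their growth was then compared with that of vehicle-treated cultures to give growth inhibition.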
# [3] = NCI Yeast Anticancer Drug Screen. Data for the sgs1 mgt1 strain (AID 161);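 also: 0% = growth of cultures given vehicle only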; conditions: S. cerevisiae sgs1 mgt1 strain, stronger effect = higher value
# Method in brief: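 Percent growth inhibition was derived by comparing compound-exposed mutant yeast with vehicle-exposed cultures. The strain carries alterations in DNA damage repair.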
# [4] = NCI Yeast Anticancer Drug Screen. Data for the cln2 rad14 strain (AID 165);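 also: 0% = growth equal to vehicle treated cultures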; conditions: S. cerevisiae cln2 rad14 strain, stronger effect = higher value
# Method in brief: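 Strain: cln2 rad14 yeast, altered in cell cycle control and DNA damage repair. Read-out: growth inhibition vs vehicle.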
# [5] = NCI Yeast Anticancer Drug Screen. Data for the bub3 strain (AID 167); conditions: S. cerevisiae bub3 mutant strain, stronger effect = higher value
# Method in brief: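 Inhibition values come from growth of compound-treated mutant yeast normalised to vehicle-treated controls.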
# [6] = NCI Yeast Anticancer Drug Screen. Data for the mlh1 rad18 strain (AID 175); conditions: S. cerevisiae mlh1 rad18 strain growth inhibition, stronger effect = higher value
# Method in brief: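 A repair-deficient yeast strain is exposed to test compound, and growth is scored relative to vehicle-treated controls.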
# [7] = at 5.0 µM (retest, dose inferred, filed as 0.5)
# [8] = at 50.0 µM (retest, dose inferred, filed as 5.0)
SMILES,"growth inhibition [1, 7]","growth inhibition [1, 8]",growth inhibition ([1]; at 50.0 µM),"growth inhibition [2, 7]","growth inhibition [2, 8]",growth inhibition ([2]; at 50.0 µM),"growth inhibition [3, 7]","growth inhibition [3, 8]",growth inhibition ([3]; at 50.0 µM),"growth inhibition [4, 7]","growth inhibition [4, 8]",growth inhibition ([4]; at 50.0 µM),"growth inhibition [5, 7]","growth inhibition [5, 8]",growth inhibition ([5]; at 50.0 µM),"growth inhibition [6, 7]","growth inhibition [6, 8]",growth inhibition ([6]; at 50.0 µM)
CCc1ccc([O-])c(C=NCCCN(C)CCCN=Cc2cc(C)ccc2[O-])c1.[Co+3].[N-]=[N+]=[N-],-10% (inactive),7% (inactive),22.1% (inactive),-8% (inactive),15% (inactive),-12.9% (inactive),-4% (inactive),6% (inactive),50.5% (inactive),-20% (inactive),0% (inactive),-34.5% (inactive),1% (inactive),8% (inactive),-11.2% (inactive),-4% (inactive),-7% (inactive),0.85% (inactive)
CC1CN1C1=C(F)C(=O)C(N2CC2C)=C(F)C1=O (centres undefined),98% (active),99% (active),90.8% (active),100% (active),99% (active),94% (active),99% (active),99% (active),91% (active),99% (active),99% (active),91% (active),99% (active),99% (active),92.5% (active),99% (active),99% (active),91.5% (active)
C[As](C)SCC1OC2OC(C)(C)OC2C2OC(C)(C)OC12 (centres undefined),28% (inactive),97% (active),91.5% (active),21% (inactive),99% (active),92.2% (active),45% (inactive),83% (active),92.5% (active),48% (inactive),73% (active),90.1% (active),44% (inactive),99% (active),91.5% (active),24% (inactive),96% (active),90.2% (active)
CC(Br)CN(CC(C)Br)c1ccc2c(c1)Cc1ccccc1-2 (centres undefined),12% (inactive),73% (active),82.8% (active),2% (inactive),69% (inactive),70.4% (active),8% (inactive),87% (active),93.2% (active),-16% (inactive),85% (active),56.3% (inactive),-7% (inactive),92% (active),85.5% (active),2% (inactive),82% (active),91.7% (active)
CC(=O)Nc1ccc(/C=N/N=C(/N)N[N+](=O)[O-])cc1,-7% (inactive),-1% (inactive),61.5% (inactive),-7% (inactive),-2% (inactive),63.8% (inactive),-5% (inactive),-1% (inactive),52.9% (inactive),-1% (inactive),1% (inactive),83.8% (active),-2% (inactive),-6% (inactive),71.5% (active),1% (inactive),-9% (inactive),81.3% (active)
CC(C)c1c(O)c(O)c2c(c1O)C(=O)C(O)=C1C(C)(C)CCC[C@@]12C,48% (inactive),95% (active),86.8% (active),72% (active),96% (active),88.8% (active),79% (active),95% (active),88.6% (active),64% (inactive),96% (active),85.8% (active),84% (active),95% (active),84.9% (active),86% (active),89% (active),80.4% (active)
CCOP(=O)(CP(=O)(OCC)OCC)OCC.[Cl][Sn]([Cl])([c]1ccccc1)[c]1ccccc1,11% (inactive),99% (active),98.8% (active),-4% (inactive),99% (active),98.9% (active),7% (inactive),97% (active),99.1% (active),7% (inactive),96% (active),98.1% (active),19% (inactive),98% (active),97.8% (active),1% (inactive),98% (active),99% (active)
O=C(N/N=C/c1ccc(F)cc1)c1ccc(N(CCCl)CCCl)cc1,-7% (inactive),-5% (inactive),38.9% (inactive),-12% (inactive),-11% (inactive),18.2% (inactive),-20% (inactive),2% (inactive),56.8% (inactive),-26% (inactive),-34% (inactive),25.2% (inactive),-3% (inactive),3% (inactive),27.8% (inactive),-3% (inactive),-8% (inactive),59.3% (inactive)
CC(=O)[CH-]C(=O)c1ccccc1.CC(=O)[CH-]C(=O)c1ccccc1.C[C@]12CCC(=O)C=C1CC[C@@H]1C2CC[C@@]2(C)C1CC[C@]2(C)[O-].C[C@]12CCC(=O)C=C1CC[C@@H]1C2CC[C@@]2(C)C1CC[C@]2(C)[O-].Cl.[Ti+4] (some centres undefined),33% (inactive),76% (active),86.8% (active),26% (inactive),87% (active),85% (active),37% (inactive),93% (active),84.8% (active),13% (inactive),72% (active),86.1% (active),39% (inactive),94% (active),84.5% (active),37% (inactive),90% (active),81.2% (active)
CC(=O)Oc1cccc2c1CC(C[Se]c1ccccc1)C(=O)O2 (centres undefined),11% (inactive),40% (inactive),69.9% (inactive),8% (inactive),35% (inactive),35.5% (inactive),11% (inactive),57% (inactive),70.2% (active),3% (inactive),23% (inactive),25.4% (inactive),-7% (inactive),38% (inactive),35% (inactive),11% (inactive),66% (inactive),74.2% (active)
CN(C)CCN(C)P12(Oc3ccccc3O1)Oc1c(Cl)c(Cl)c(Cl)c(Cl)c1O2,-8% (inactive),6% (inactive),99% (active),9% (inactive),14% (inactive),99.2% (active),-10% (inactive),9% (inactive),99% (active),-19% (inactive),22% (inactive),99.1% (active),-10% (inactive),12% (inactive),99.1% (active),0% (inactive),16% (inactive),97.6% (active)
CC12CCC3C(CCC4CC(N5CCCCC5)=CCC43C)C1CCC2O (centres undefined),-3% (inactive),98% (active),48.5% (inactive),-12% (inactive),97% (active),89.4% (active),5% (inactive),99% (active),47.1% (inactive),5% (inactive),98% (active),73% (active),-8% (inactive),98% (active),84.5% (active),-3% (inactive),98% (active),98.5% (active)
CCCNC(=O)Nc1ccc2c(c1)Cc1cc(N(CCCl)CCCl)ccc1-2,2% (inactive),32% (inactive),39.1% (inactive),0% (inactive),16% (inactive),23.1% (inactive),-4% (inactive),73% (active),37.3% (inactive),3% (inactive),-1% (inactive),24.9% (inactive),6% (inactive),86% (active),76.5% (active),3% (inactive),52% (inactive),31.2% (inactive)
CSCCl,3% (inactive),51% (inactive),88.2% (active),3% (inactive),73% (active),94.5% (active),4% (inactive),86% (active),90% (active),11% (inactive),97% (active),88.8% (active),0% (inactive),75% (active),97.6% (active),-6% (inactive),95% (active),95% (active)
C[CH2][Sn]([Cl])([CH2]C)[O][Sn]([CH2]C)([CH2]C)[O][Sn]([Cl])([CH2]C)[CH2]C,16% (inactive),79% (active),76% (active),19% (inactive),84% (active),81% (active),-17% (inactive),89% (active),86.3% (active),15% (inactive),90% (active),82.2% (active),12% (inactive),89% (active),83.2% (active),11% (inactive),77% (active),81.4% (active)
Cc1ccc(NP(=O)(Oc2ccccc2)N(CCCl)CCCl)cc1 (centres undefined),11% (inactive),10% (inactive),74% (active),-8% (inactive),10% (inactive),23.9% (inactive),8% (inactive),20% (inactive),73.5% (active),30% (inactive),61% (inactive),56.5% (inactive),14% (inactive),32% (inactive),62% (inactive),-10% (inactive),-5% (inactive),54.6% (inactive)
COC1=C(C)C(=O)c2c(c(COC(N)=O)c3n2CC2C3N2C)C1=O (centres undefined),37% (inactive),65% (inactive),93% (active),2% (inactive),52% (inactive),95.3% (active),30% (inactive),74% (active),73.8% (active),-8% (inactive),72% (active),87.1% (active),8% (inactive),27% (inactive),78.1% (active),13% (inactive),93% (active),96% (active)
S=C(S)N1CCCCC1,42% (inactive) and 15% (inactive),57% (inactive) and 13% (inactive),73.5% (active) and 45.1% (inactive) and 29.9% (inactive),38% (inactive) and 19% (inactive),60% (inactive) and 6% (inactive),45.7% (inactive) and 90.3% (active) and 31.6% (inactive),42% (inactive) and 15% (inactive),99% (active) and 41% (inactive),60.5% (inactive) and 97.8% (active) and 25.5% (inactive),76% (active) and 3% (inactive),99% (active) and -48% (inactive),29.4% (inactive) and 33.2% (inactive) and 0.25% (inactive),56% (inactive) and 0% (inactive),90% (active) and -1% (inactive),37.6% (inactive) and 99.3% (active) and -10.9% (inactive),46% (inactive) and 31% (inactive),56% (inactive) and 27% (inactive),52.8% (inactive) and 70.8% (active) and 59.6% (inactive)
